From PubChem BioAssay AID1159506 (National Center for Advancing Translational Sciences (NCATS), 2015)
Whole data set: some 59,000 sequences, median the read-out near -0.00055, cut for the lowest 2% near -2. Only a selection was taken, and the lowest values are over-represented in it overall.

Assay: Identification of proteins required for the processing of the EWS-FLI1 nascent transcript;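 note: robust z of luciferase light less the median z of siRNAs with the same seed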
Conditions: TC32 Ewing sarcoma NR0B1-luc vs CMV-luc (EWS-FLI1 target promoter against control promoter), 48 h; screened at 20 nM (by protocol)
Summary of the method: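 TC32 Ewing sarcoma cells carrying NR0B1-promoter or CMV-promoter luciferase reporters were reverse-transfected with single siRNAs at 20 nM, three per gene genome-wide. Luminescence was read after 48 h and normalized to non-targeting controls.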

| Sequence | seed-corrected z-score |
| --- | --- |
| UUACACUUCAUUUCCAGAG against WNT11 | 1.06 |
| AAACCGUCCUUCCUCAUGC against IL16 | 0.0574 |
| UAGCGAUUGUGAAUCUUGC against RNF19A | -0.443 |
| UACAAUAAAAGAAGCAUCU against PIGY | 0.157 |
| UACGAUAUUGUUGCUACAG against SLIT2 | -0.0537 |
| UAGCAUGUAACGUGUGACC against CNTNAP1 | -0.734 |
| AAGACUAUAAAUCAUGUAG against LMBRD1 | -0.385 |
| UAGACAACAUCAGUGAUCC against RPS8P4 | 0.47 |
| AUUAUGAGCAUGCAGGUUC against ANKRD6 | 1.1 |
| UUCCGGGCAGCAAUAAUGG against PGM5 | -0.0662 |
| UUUGGGUAAAUAAUCCUUU against C4orf45 | -1.15 |
| UAAAAUAUCAAGCGAAUCA against LOC399886 | 0.0836 |
| AUCGGGAAGAGAGUGUAUC against PTAFR | 0.45 |
| AUGCUUAUAGUUGUUCUUC against POU1F1 | -2.19 |
| UCUUCUCGAACAGAGGUCG against F2 | -0.0868 |
| AGACUGAGCAGUAGGACUC against SLC35E4 | -2.41 |
| UCCCGUACCAAGGGUAGCU against FAM78B | 0.456 |
| UCAUAGUGCAGGUAGAGCC against TRIM50 | -0.491 |
| UUUGUCAUUACCCGAACUG against RNASE11 | 0.455 |
| UAUUGUGCAAUUUGGUGGG against KLF13 | 0.422 |
| UUCCGCAGCAAUGAUAGGC against TMEM132D | -0.636 |
| UCAUAGCAAAGGAUCAGCC against CDC42BPB | -3.29 |

| Sequence | seed-corrected z-score |
| --- | --- |
| UAGUAUGCGGUGGUGAUGG against RAB3A | -0.77 |
| UUUGCGAUCUUCGAAGCCC against REEP3 | -0.668 |
| UUGGUAUCGAUUUUCUACC against ATRN | -0.607 |
| AAUUUGACCUCAUCCAUUU against FAM47C | -0.798 |
| UCCGAUACCGACAAUAACC against ADAM7 | 0.224 |
| UGAAGGCCAACCGCUCUGU against ALG1L6P | 0.486 |
| UGUGCAACUGGUCUUGUGC against BBS4 | 0.33 |
| UAACAUACACUAGAUCGCC against FOLH1 | -3.06 |
| AAAGCCCAAAUAUAGUUCC against NEUROD4 | 0.947 |
| AUCUUGGUAACAAACUUGG against TRPV4 | -3.43 |
| UUCUGGAUUAGAAAGGUUC against NKRF | 0.43 |
| UUGUGGUAGAUCUGGACGC against VASP | -2.15 |
| UACAGGGCAAUGAACAGGG against FGR | 0.274 |
| UUUGUUCCAGGGAUGUACU against CYCS | 0.577 |
| AAGUGAAUAGAAAACAUCC against SUN5 | 1.29 |
| AAAGCGACACCUGUCAGUC against IKBKAP | -0.0431 |
| UGCAUGCUCAUUAAGUUCC against TUBE1 | -0.26 |
| UUGCUGAACAGAUCAGUCC against ELF5 | -0.256 |
| ACCUUAGUAAGAUCCAUUC against OSBPL9 | 0.727 |
| UUCCUCAAAACUGCAGACU against LOC729451 | -0.00746 |
| UUGAACUCAGCGAUCAUCU against TNNC2 | -0.279 |
| UGCUGCUUCCCUAAGAUCC against ATG4A | 0.243 |

| Sequence | seed-corrected z-score |
| --- | --- |
| UGGAGAGUAUGGGUAGUCG against CDC34 | -1.87 |
| AAGACUUUCAGACAUUUGU against ZNF181 | -0.276 |
| UUAAGUCUAGGGCAAAUUC against OGFOD1 | 0.0394 |
| UAGGUUAUGAAAUUAAUCA against MAP6D1 | -2.45 |
| UUUUCUUGCGUAUGAAUUC against ZNF302 | 0.913 |
| AUUGUAACGGGUUUUGUUC against CHRNB4 | -0.325 |
| AACUUGGUAGCGGCUUUGG against CDHR1 | -0.12 |
| GUUGGUAACAGGGUCAUUU against RXRG | -0.41 |
| UCAUGUACGGCCUCUUCCC against CCDC8 | 0.173 |
| UUAAAGACUCGGUUCACUG against PLXNA3 | -1.44 |
| AUUGUGGUAGUAGUGUUGG against NUP62CL | -2.29 |
| UGGUAGUUCACGUUGAGCC against CASKIN2 | -2.53 |
| UUACUUUUAGUUCAUACAG against SOX1 | -0.0466 |
| UUGGUAGAGAGGUAAAAUG against KRTAP4-4 | 1.06 |
| UUGUGGGUGGUGAAGAGGC against EPOR | 0.293 |
| UACAACAAUAGCCACAGCU against OR52W1 | -2.15 |
| AAAUGUCUUAGGGAUUGGG against ITPRIPL1 | -2.1 |
| AUGGGUCAGAGAGGCAAGG against EXOSC5 | -2.07 |
| UAGGUGACGAUCUCCAUCA against HCK | -1.81 |
| UAUUUGUAGCCCAAGAAGG against YIF1B | 0.101 |
| UCCUGGUUCACCAAUUUCU against COL9A1 | -0.362 |
| AGAGUGUAAUGAGUCUUUG against SCAPER | 0.141 |

| Sequence | seed-corrected z-score |
| --- | --- |
| UUGUCGUGAAAUGAAACUC against TTLL11 | -0.262 |
| AAAGGCUUAAUUUUUACCU against TOMM7 | 1.3 |
| UCUUAUGUAAUUGUUCCUC against KANSL1 | 0.324 |
| UUUUCUCCCUUUAUAAGGC against OXCT1 | 1.02 |
| UAGGUAACUAUUUCUUCUC against CHURC1 | 1.33 |
| UGAUCGAAAUGAUUUACAC against CD180 | -0.034 |
| AAGUUUAUGGACAAUUUCC against SMYD5 | 0.313 |
| UUCGAGUGAAGACAGAAUC against ZNF318 | -2.15 |
| AACAUCACCAAAUAGCUGG against LIMS1 | 0.191 |
| AACGGAAAUGCUGACAUCG against EPRS | -0.386 |
| UACAUAGUAAACUCGCCCG against ITCH | 0.22 |
| UGCGGUUGACCGUAUAGAC against KBTBD13 | -2.49 |
| UCGGAAUAAAUUGAGCUGC against API5 | -16.5 |
| UCUGUCAUCUUUUUGGGUG against PSMD8 | -4.18 |
| UGUGGACAAGGUCUAGGGC against LOC401317 | -2.18 |
| UGACGUACCAGCACUGCGU against ADM2 | -13.6 |
| UUUUCAGUCUCACUAGUUU against MIPEPP3 | 0.623 |
| AUAGUUGCAAUCAAACGAG against SFT2D2 | -3.87 |
| UGUAGUAUAUGAUCGACCU against LOC728613 | -11.7 |
| AUACUUGCAAACAAACUCC against RREB1 | -1.3 |
| UCUCGAUUGAGGGUGGUUG against FLRT3 | 0.383 |
| UUCAUGUGAACUUACAGUU against UQCRHL | 0.0588 |

| Sequence | seed-corrected z-score |
| --- | --- |
| UAAAAUACCCACGUGGUUC against TMEM150A | 0.686 |
| UCGAUUUUGAGAAUCAAUG against VPS45 | 0.271 |
| AUAGGCAAGAGUGACAAGC against CNGB3 | 0.169 |
| UUGCGGUAGACGAUGAUGC against ADAM8 | -1.99 |
| AACUGGAUAGGAGGACUGC against HSF5 | -0.327 |
| UGCAGUGGACCAUUUAUGC against SUN5 | -1.1 |
| CAAGUGGAUCGAGCUUGCG against RPL29P12 | 0.225 |
| UUCGCAUUGCUUCUAACUC against UACA | 0.538 |
| UUCUUUAACUUUAUGCUCC against RAI2 | 0.273 |
| UGAGUCAUCCACGCAGUUC against PSCA | 0.371 |
| UUUAUCCCGAAGGAGGUUC against CAB39L | -2.55 |
| AGCUAUAUUAUUCACAGCC against BTF3L4 | -0.0759 |
| UGAAUCAAAUGAUCUGACC against RAB9A | 0.786 |
| UUUGGAGCUUGGGAAUUGC against ARHGAP27 | -0.993 |
| UCUUCGAGUGAGUCAAUGC against C10orf12 | -0.0711 |
| UAUUUAUUAGAAACAUGGG against ZNF415 | -2.45 |
| UCUGCUACUCCAUUGAUCU against TRMT12 | -1.63 |
| UUUGGAGCUACCACCCGAC against MRPL27 | 0.314 |
| CAAUACUCCAGCAUCAGGC against OPA3 | -2.35 |
| UACUCGAAGAUCAUCUUGG against MYO6 | -0.142 |
| UCUGGACACGGCUUAUUGC against C17orf58 | 0.125 |
| AACUCAUUCCCUUCUUUCC against ZMAT3 | -0.582 |

| Sequence | seed-corrected z-score |
| --- | --- |
| UCAUUGACAUUGGUCACGG against CYP27C1 | -0.22 |
| UGAUGGUCACAAUCCUCUC against PCBP3 | -2.79 |
| AUCCUUAAUGUAACUAUUG against C12orf60 | 0.108 |
| UUUCUGAUCAGGUCCAUGA against SLC1A6 | -0.114 |
| UUCCUUAAUGGUGUAUUCG against RIN3 | 0.651 |
| AUGGUAGUAAUCGCGGGCG against HSPA12B | -2.44 |
| UACUUGAGCACGUCGAUGA against C19orf68 | -0.256 |
| AAAACUUGCACCUUCGUGU against ARMC10 | -0.114 |
| UUCUUAGCUCCCACGAUCC against ZNF512 | 0.51 |
| UACUGGUAAAAGGUGUUCC against C6orf58 | 0.5 |
| AUAGAGCCCAUUAUGCUUU against PSG11 | -1.42 |
| UUUCGAUCUCUGUUAAGCC against C2orf40 | 0.448 |
| UAUUGUAAGAAAACCCUUG against GNA13 | 1.07 |
| UUGCUUAACUACUCUGUGC against C9orf106 | -11.2 |
| UUCAGUUUAAAAUCGUUUC against CENPL | 0.133 |
| UCACUUAGCAGGCUCUCUG against DDIT4L | -0.677 |
| UAAGGGACAUCUAAGGAAC against MAML1 | -1.38 |
| AAAAGACCAAAGCCCAUGU against RPLP1 | -2.92 |
| UUCUGGUAGAUGUGACUGC against ZNF83 | -0.405 |
| UUUCUUCCCAGGUGUCUUG against PTHLH | -2.12 |
| UACUAUGUCUUCAAGAUCC against CD99L2 | 0.481 |
| AUGCAAGUAACUGAGAUCG against CLEC14A | -1.2 |
